# In PubChem BioAssay:
# Where “and” joins values, the source holds several entries; their conditions need not be identical. Equal values may be shown once. Inconclusive results are not listed. Calls of active or inactive are those of the source. Unless noted, no cut-off is given here; in the data, nearly all actives have AC50 up to about 26 µM.
# Key:
# [1] = growth inhibition of DIPG glioma cells, dose response, cell-based, SU-DIPG-XVII, MIPE5.0, CellTiter-Glo, qHTS (AID 1347060); settings: SU-DIPG-XVII viability, CellTiter-Glo ATP luminescence;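 for AC50: cells exposed to compound for 48 hours before viability readout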
# [2] = growth inhibition of DIPG glioma cells, dose response, cell-based, SU-DIPG-XIII, MIPE4.0, CellTiter-Glo, qHTS (AID 1347061; cut-off not given, nearly all actives have AC50 up to about 37 µM;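 note: cells exposed to compound for 48 hours before readout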); settings: SU-DIPG-XIII viability, CellTiter-Glo ATP luminescence
# [3] = growth inhibition of DIPG glioma cells, dose response, cell-based, JHH-DIPG-1, MIPE4.0, CellTiter-Glo, qHTS (AID 1347062; cut-off not given, nearly all actives have AC50 up to about 27 µM;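 for AC50: cells exposed to compound for two days before readout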); settings: JHH-DIPG-1 viability, CellTiter-Glo ATP luminescence
# [4] = growth inhibition of DIPG glioma cells, dose response, cell-based, SU-DIPG-XIII, MIPE5.0, CellTiter-Glo, qHTS (AID 1347064; cut-off not given, nearly all actives have AC50 up to about 23 µM;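 for AC50: cells exposed to compound for 48 hours before the viability read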); settings: SU-DIPG-XIII viability, CellTiter-Glo ATP luminescence
# [5] = SU-DIPG-VI glioma cell viability, MIPE4.0 library, CellTiter-Glo luminescence, qHTS (AID 1347066; cut-off not given, nearly all actives have AC50 up to about 30 µM;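 note: cells exposed to compound for 48 hours before readout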); settings: CellTiter-Glo ATP luminescence
# [6] = sensitizers of A549 cells to miR-34 induction, primary screen, imaging, A549 dox-inducible miR-34, nuclei and caspase counts (AID 1347080;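 active = compounds whose cell count with miR-34 switched on is under 0.7 times the count with it off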); settings: A549 miR-34 inducible, Hoechst nuclei count, 48 h
# [7] = survival rescue of mitochondrial mutant cells in low glucose, primary screen, MELAS cybrids, Rieske KO mouse fibroblasts, CellTiter-Glo (AID 1508586;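 active = mean z-score across replicates of 1.96 or higher in either the MELAS or the Rieske mutant cell line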;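 note: z relative to plate mean and SD of compound and empty wells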)
# [8] = growth inhibition of DIPG glioma cells, dose response, cell-based, SU-DIPG-IV, MIPE4.0, CellTiter-Glo, qHTS (AID 1347063; cut-off not given, nearly all actives have AC50 up to about 30 µM;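 note: compound exposure lasted 48 hours before the viability readout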); settings: SU-DIPG-IV viability, CellTiter-Glo ATP luminescence
# [9] = viability loss in pontine glioma line – cell-based, SU-DIPG-XXV, MIPE5.0, CellTiter-Glo, qHTS, dose response (AID 1347065); settings: CellTiter-Glo ATP luminescence;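 note: cells exposed to compound for 48 hours before ATP readout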
# [10] = JHH-DIPG-1 glioma cell viability, MIPE5.0 library, CellTiter-Glo luminescence, qHTS (AID 1347067); settings: JHH-DIPG-1 glioma viability, CellTiter-Glo ATP luminescence;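 note: cells exposed to compound for 48 hours before readout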
# [11] = SU-DIPG-XXV glioma cell viability, MIPE5.0 library, qHTS (AID 1347068; cut-off not given, nearly all actives have IC50 up to about 30 µM)
# [12] = stronger effect = lower value, cell number ratio, induced over uninduced
# [13] = measured here: relative caspase fold change +Dox/-Dox
# [14] = measured here: total cells with miR-34 induction, stronger effect = lower value
# [15] = measured here: total cells without miR-34 induction
# [16] = MELAS cybrid survival, CellTiter-Glo 48 h, stronger effect = higher value
# [17] = Rieske KO mouse fibroblast survival, CellTiter-Glo 72 h
structure (smiles),measurement,setting,value
CCN(C(=O)c1c(O)c2c(Cl)cccc2n(C)c1=O)c1ccccc1,AC50,[1],8.33 µM (active)
same,outcome,[2],inactive
same,AC50,[3],14.8 µM (active)
same,outcome,[4],inactive
same,outcome,[5],inactive
same,fold change,[6]; [12],0.884 (inactive)
same,fold change,[6]; [13],0.907
same,cell count,[6]; [14],8690
same,cell count,[6]; [15],9820
same,z-score,[7]; [16],-0.321 (inactive)
same,z-score,[7]; [17],0.483
CCOC(=O)[C@@H](N)Cc1ccc(-c2cc(O[C@H](c3ccc(Cl)cc3-n3ccc(C)n3)C(F)(F)F)nc(N)n2)cc1,AC50,[1],11.8 µM (active)
same,outcome,[2],inactive
same,AC50,[8],26.4 µM (active)
same,AC50,[4],20.9 µM (active)
same,AC50,[9],13.2 µM (active)
same,AC50,[5],16.6 µM (active)
same,AC50,[10],13.2 µM (active)
O=c1c(O)c(-c2cc(O)c(O)c(O)c2)oc2cc(O)cc(O)c12,outcome,[1],inactive
same,outcome,[2],inactive
same,outcome,[3],inactive
same,outcome,[9],inactive
same,outcome,[5],inactive
same,outcome,[10],inactive
same,fold change,[6]; [12],1.07 (inactive) and 0.861 (inactive) and 0.936 (inactive)
same,fold change,[6]; [13],0.806 and 1.45 and 0.825
same,cell count,[6]; [14],8570 and 8710 and 9810
same,cell count,[6]; [15],8020 and 10100 and 10500
same,z-score,[7]; [16],-0.358 (inactive)
same,z-score,[7]; [17],0.188
CN(C)C(=O)c1ccc(S(=O)(=O)c2ccc(NC(=O)[C@@](C)(O)C(F)(F)F)c(Cl)c2)cc1,outcome,[1],inactive
same,outcome,[2],inactive
same,outcome,[3],inactive
same,outcome,[10],inactive
Cc1ccc(C(C)(O)c2nc3ccccc3s2)c(C)c1 (stereo unspecified),outcome,[1],inactive
same,outcome,[2],inactive
same,outcome,[3],inactive
same,outcome,[4],inactive
same,outcome,[5],inactive
same,outcome,[10],inactive
same,outcome,[11],inactive
